Measurements: PubChem BioAssay AID720704 (The Scripps Research Institute Molecular Screening Center, 2013)
The whole screen tested about 370,000 compounds, of which about 660 (0.18%) were called active. The sample holds actives, similar compounds and a random draw of the others, so the mix is not that of the screen. Cut-off read from the data, not from the text of the source: active = inhibition above about 11%; inactive = the rest.

Each molecule was assayed against 1-phosphatidylinositol 4,5-bisphosphate phosphodiesterase beta-3 (Homo sapiens) (UniProt Q01970) (assay: human PLC-beta3 inhibitors, primary screen, biochemical, fluorescence (AID 720704;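 note: 0% = median of compound wells on plate and 100% = full blocker control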)). Settings: Purified PLC-beta3, fluorogenic substrate, at 12.2 µM, hits give high values.
Chain of 1-phosphatidylinositol 4,5-bisphosphate phosphodiesterase beta-3 (Homo sapiens) (Q01970 whole entry, looked up): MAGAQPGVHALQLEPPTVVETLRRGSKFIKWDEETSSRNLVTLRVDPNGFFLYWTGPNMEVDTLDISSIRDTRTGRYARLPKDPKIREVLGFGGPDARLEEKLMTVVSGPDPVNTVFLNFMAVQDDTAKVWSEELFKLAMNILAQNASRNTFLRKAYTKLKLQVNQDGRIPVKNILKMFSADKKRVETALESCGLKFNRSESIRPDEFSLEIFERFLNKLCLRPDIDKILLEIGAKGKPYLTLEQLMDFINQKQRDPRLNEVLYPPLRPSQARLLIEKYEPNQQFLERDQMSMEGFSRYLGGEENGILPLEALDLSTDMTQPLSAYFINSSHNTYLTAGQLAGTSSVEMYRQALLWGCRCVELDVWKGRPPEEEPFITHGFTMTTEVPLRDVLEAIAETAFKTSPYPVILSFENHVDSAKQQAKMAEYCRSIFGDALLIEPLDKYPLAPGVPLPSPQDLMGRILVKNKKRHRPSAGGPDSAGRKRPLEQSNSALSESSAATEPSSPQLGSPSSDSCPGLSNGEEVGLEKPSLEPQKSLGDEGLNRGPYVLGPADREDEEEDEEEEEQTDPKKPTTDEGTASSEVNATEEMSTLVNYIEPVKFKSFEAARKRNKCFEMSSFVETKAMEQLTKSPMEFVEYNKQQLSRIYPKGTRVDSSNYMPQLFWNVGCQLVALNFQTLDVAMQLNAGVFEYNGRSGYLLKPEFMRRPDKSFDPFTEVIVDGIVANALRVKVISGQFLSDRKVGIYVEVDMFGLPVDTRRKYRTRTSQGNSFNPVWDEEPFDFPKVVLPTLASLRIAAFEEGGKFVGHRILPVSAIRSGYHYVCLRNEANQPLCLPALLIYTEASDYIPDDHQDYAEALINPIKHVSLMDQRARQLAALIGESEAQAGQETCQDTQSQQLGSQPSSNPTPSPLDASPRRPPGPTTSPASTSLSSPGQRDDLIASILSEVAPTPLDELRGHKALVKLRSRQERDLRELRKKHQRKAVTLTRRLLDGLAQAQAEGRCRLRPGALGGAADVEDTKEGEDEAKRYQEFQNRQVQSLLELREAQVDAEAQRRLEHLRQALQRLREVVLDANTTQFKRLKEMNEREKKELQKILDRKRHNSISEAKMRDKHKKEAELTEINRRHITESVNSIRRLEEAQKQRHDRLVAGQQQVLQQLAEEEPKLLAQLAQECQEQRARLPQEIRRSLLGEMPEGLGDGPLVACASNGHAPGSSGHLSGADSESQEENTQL
With `CCC(=NCc1ccco1)c1c(O)n(Cc2ccccc2)c(=O)[nH]c1=O` the inhibition was 11.8% (active).
With `CN(C)CCCN=Cc1c(O)n(Cc2ccco2)c(=O)[nH]c1=O` the inhibition was -6.13% (inactive).
With `CCCCn1c(O)c(C(CC)=NCc2ccco2)c(=O)[nH]c1=O` the inhibition was 7% (inactive).
`COC(=O)[C@@H]1C(OC(=O)c2ccccc2)CC2CCC1N2C` (stereo not given in full) was tested, and the inhibition was -5.47% (inactive).
For `CCN1c2nc3c(C)cccn3c(=O)c2CC2(C(=O)N(C)C(=O)N(C)C2=O)C1C` (stereo not given), the inhibition was -9.87% (inactive).
`c1ccc(CC2CCCCN2)cc1` (stereo not given) was tested, and the inhibition was -1.27% (inactive).
`CC(C)(C)[C@]1(O)C[C@@H]2OC(=O)C[C@@]23C(=O)O[C@@H]2OC(=O)[C@H](O)[C@]213` was tested, and the inhibition was 11.8% (active).
`CN(C)/C=C(\C=[N+](C)C)c1[nH]ncc1[N+](=O)[O-]` was tested, and the inhibition was 3.86% (inactive).
For `Cc1cc(C)cc(NC(=S)NC2CC3CCCC(C2)N3Cc2cccs2)c1` (stereo not given), the inhibition was 5.75% (inactive).
`O=C(COC(=O)Cc1ccccc1)Nc1ccc(F)cc1` was tested, and the inhibition was 3.13% (inactive).
